Measurements as given in publication PMC5540273 (PLoS ONE, 2017).

Assays:
Conditions in all cases: concentration: 1 μM, replicates: in singlicate; n = 1
CDK4-cyclinD3 = test system: CDK4-cyclinD3
CDK4 = test system: CDK4
CDK5 = test system: CDK5
CDK7 = test system: CDK7
CDK8 = test system: CDK8
CDK9 = test system: CDK9
CDKL1 = test system: CDKL1
CDKL2 = test system: CDKL2
CDKL3 = test system: CDKL3
CDKL5 = test system: CDKL5
CHEK1 = test system: CHEK1
CHEK2 = test system: CHEK2
CIT = test system: CIT
CLK1 = test system: CLK1
CLK2 = test system: CLK2
CLK3 = test system: CLK3
CLK4 = test system: CLK4
CSF1R-autoinhibited = test system: CSF1R-autoinhibited
CSF1R = test system: CSF1R
CSK = test system: CSK
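Note: KINOMEscan kinase panel screen.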

SMILES	%Inh (CDK4-cyclinD3) [%]	%Inh (CDK4) [%]	%Inh (CDK5) [%]	%Inh (CDK7) [%]	%Inh (CDK8) [%]	%Inh (CDK9) [%]	%Inh (CDKL1) [%]	%Inh (CDKL2) [%]	%Inh (CDKL3) [%]	%Inh (CDKL5) [%]	%Inh (CHEK1) [%]	%Inh (CHEK2) [%]	%Inh (CIT) [%]	%Inh (CLK1) [%]	%Inh (CLK2) [%]	%Inh (CLK3) [%]	%Inh (CLK4) [%]	%Inh (CSF1R-autoinhibited) [%]	%Inh (CSF1R) [%]	%Inh (CSK) [%]
Fc1ccc(-c2ncn(CCCN3CCOCC3)c2-c2cccnc2)cc1 [SB-211743]	0	1	0	8	0	0	28	0	0	0	0	0	0	24	0	11	2	0	0	0
Fc1ccc(-c2ncn(CCCN3CCOCC3)c2-c2ccccn2)cc1 [SB-211742]	0	0	0	0	29	0	40	49	4	5	0	0	8	8	8	3	0	0	0	0
Cc1cccc(-c2nc(-c3ccc(S(C)(=O)=O)cc3)sc2-c2ccncc2)c1	19	0	12	25	9	0	0	4	0	7	0	1	9	0	0	0	11	0	9	8
O=C(NCCNc1ccnc(Nc2ccc(F)cc2)n1)c1cc2ccccc2s1 [GSK1379874]	0	0	0	0	38	0	8	5	0	0	2	0	22	29	0	26	37	8	0	0
COc1ccc(S(=O)(=O)NC2CCN(c3cc(C)nc(Nc4cccc(C#N)c4)n3)CC2)cc1.O=C(O)C(F)(F)F [GSK1653539]	0	38	0	0	4	0	15	0	0	0	0	14	0	20	0	56	3	0	1	0
